Screening results from PubChem.
An excerpt weighted towards active compounds, which were near 21% of everything screened.
Pf growth 48h: inhibits P. falciparum growth in the first generation, 48 h; P. falciparum luciferase growth in erythrocytes, 48 h; Potency, µM (top dose mostly 28.7 µM), hits mostly inhibitors; 5.9% of 310,000 active; AID 504832; active = well fitted inhibition curve with a large enough effect; inconclusive = small, poorly fitted or top-dose-only effect, or another doubt; inactive = no such curve, though single readings can be large or run the other way
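Compounds are pin-transferred into medium, infected erythrocytes (2% hematocrit, 0.1% parasitemia final) are added, and plates sit one parasite generation at 37 C in 5% CO2. Detection reagent is then added and luminescence measured.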
NS1 function inh: blocks influenza NS1 protein function. 0.4% of 270,000 active. AID 2326. Potency, µM (highest dose often 46.1 µM); note: actives are rising curves; nearly all actives have a fitted effect of over 50% in size
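Compounds were scored for reversing the slow growth caused by influenza A NS1 in S. cerevisiae, measured by optical density at 600 nm. Assay medium contained 2% galactose at pH 6.0; NS1-free yeast of the same strain were the positive control.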
SARS PLpro yeast: inhibitors of SARS-CoV papain-like protease in yeast | 0.19% of 330,000 active | Potency, µM (series often up to 32.9 µM), usual class: activators | S. cerevisiae expressing SARS-CoV PLpro, growth rescue | AID 485353; note: nearly all actives have a fitted effect of over 55% in size
Shiga inhibitor: inhibitors of Shiga toxin in Vero cells. Vero cells, Shiga toxin protein synthesis inhibition reporter. inhibition, % at 38.7 µM. 9.2% of 290,000 active; in the data active = inhibition mostly above about 28%, no sharp cut-off; inactive = mostly below about 43%
Pf growth 96h: inhibits malaria parasite growth, 96 h; P. falciparum luciferase reporter growth, 96 h; Potency, µM (series often up to 28.7 µM), hits mostly inhibitors; 6.9% of 320,000 active; AID 504834; active = well fitted inhibition curve with a large enough effect; inconclusive = small, poorly fitted or top-dose-only effect, or another doubt; inactive = no such curve, though single readings can be large or run the other way
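Erythrocytes infected with luciferase-expressing P. falciparum were dispensed at 2% hematocrit and 0.05% parasitemia (final), then incubated with compounds 96 hours at 37 C in 5% CO2. Luminescence after detection reagent addition reported growth.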
CHX counter: affects cycloheximide protein synthesis inhibition readout, counter-screen | cell reporter, cycloheximide protein synthesis inhibition counterscreen | max response, % | 12% of 300,000 active; in the data active = max response mostly above about 13%, no sharp cut-off; inactive = mostly below about 14%; note: read at 38.3 µM for the half of the compounds with a filed dose
Flu NS1 inh: influenza NS1 function inhibition validation | shares compounds with NS1 function inh | influenza NS1 function cell assay, 15-point titration | activity change, negative = inhibition, % at 32.9 µM | 1,400 tested, under 10 active
Of the large screens only hits and unclear results are named; the others gave an inactive call (follow-up assays come after a bar, where shown). Unless noted, calls come from the whole dose curve.

Cc1ccc(C2=C(c3ccc([N+](=O)[O-])cc3)C(=O)OC2)cc1C	Pf growth 48h inconclusive, Pf growth 96h inconclusive (no result: NS1 function inh)
COc1ccc(C2CC(c3cccs3)=NN2c2ccc(C=O)cc2)cc1 (stereo not drawn)	NS1 function inh 11.2µM, Shiga inhibitor 55.0, CHX counter 45.9 | Flu NS1 inh inactive
COc1cccc(OC2OC3COC(C)(C)OC3C(O)C2NC(C)=O)c1 (stereo not drawn)	none
O=C(c1ccc(S(=O)(=O)N2CCCC2)cc1)N1CCN(c2ccccc2)CC1	NS1 function inh 4.47µM, Pf growth 96h inconclusive | Flu NS1 inh inactive
COC(=O)c1ccc(C2C(C(=O)Nc3ccc(C)cc3C)=C(C)Nc3ncnn32)cc1 (stereo not drawn)	NS1 function inh 22.4µM (no result: Pf growth 48h) | Flu NS1 inh inactive
CC[C@H](C)[C@H](NC(=O)[C@H](Cc1ccc(O)cc1)NC(=O)[C@H](Cc1cnc[nH]1)NC(=O)[C@H](CCCNC(=N)N)NC(=O)[C@H](CC(C)C)NC(=O)[C@H](C)NC(=O)[C@H](CO)NC(=O)[C@H](Cc1ccc(O)cc1)NC(=O)[C@H](Cc1ccc(O)cc1)NC(=O)[C@H](CCCNC(=N)N)NC(=O)[C@H](C)NC(=O)[C@H](CCSC)NC(=O)[C@H](CC(=O)O)NC(=O)[C@H](CCC(=O)O)NC(=O)[C@H](C)NC(=O)[C@@H]1CCCN1C(=O)[C@H](C)NC(=O)[C@H](CC(=O)O)NC(=O)[C@H](CCC(=O)O)NC(=O)CNC(=O)[C@@H]1CCCN1C(=O)[C@H](CC(N)=O)NC(=O)[C@H](CC(=O)O)NC(=O)[C@@H]1CCCN1C(=O)[C@H](CCCCN)NC(=O)[C@H](CO)NC(=O)[C@@H]1CCCN1C(=O)[C@@H](N)Cc1ccc(O)cc1)C(=O)N[C@@H](CC(N)=O)C(=O)N[C@@H](CC(C)C)C(=O)N[C@@H](CC(C)C)C(=O)N[C@H](C(=O)N[C@@H](CCCNC(=N)N)C(=O)N1CCC[C@H]1C(=O)N[C@@H](CCCNC(=N)N)C(=O)N[C@@H](Cc1ccc(O)cc1)C(N)=O)[C@@H](C)O	none (no result: Pf growth 48h, NS1 function inh, SARS PLpro yeast, Pf growth 96h)
COc1ccc2c(c1)[N+](=O)C(/C(C)=N/NC(N)=S)=C(C)[N+]2=O	none (no result: Pf growth 48h, SARS PLpro yeast, Shiga inhibitor, Pf growth 96h, CHX counter)
COc1cccc(C2CC(c3ccc(Cl)cc3)Nc3nc(N)nn32)c1 (stereo not drawn)	NS1 function inh 7.08µM | Flu NS1 inh inactive
Cn1cnnc1SCC(C)(C)NS(=O)(=O)c1ccc(Cl)cc1	NS1 function inh inconclusive, Pf growth 96h inconclusive | Flu NS1 inh inactive
Cc1nc2ccccc2c(=O)n1NC(=O)COc1ccccc1	none (no result: Pf growth 96h)
O=C1N=C(N2CCc3ccccc3C2)S/C1=C\c1cccc(O)c1	NS1 function inh inconclusive, Pf growth 96h inconclusive | Flu NS1 inh inconclusive
COc1ccc(/C=C2/NC(=O)N(CC(=O)Nc3cccc(C)c3)C2=O)cc1O	none
CC(Oc1ccc2ccccc2c1)C(=O)NNC(=O)Nc1ccccc1 (stereo not drawn)	Pf growth 96h inconclusive
CC(C)CNC(=O)C(=O)NNC(=O)c1ccco1	Pf growth 96h inconclusive
COc1ccc(-n2c(Cc3cccn3C)nnc2SCC(=O)Nc2ccc(F)cc2)cc1	Pf growth 48h inconclusive, NS1 function inh inconclusive, Pf growth 96h inconclusive | Flu NS1 inh inactive
CC1=C(C(=O)Nc2ccccn2)C(c2ccc(N(C)C)cc2)n2ncnc2N1 (stereo not drawn)	none
O=C(CCc1nnc(CCCc2ccccc2)o1)NCCN1CCOC1=O	none
O=C(CCSc1ccc(Cl)cc1)NC1CCCCC1	Pf growth 48h inconclusive, NS1 function inh inconclusive | Flu NS1 inh inactive
OCCN(CCO)c1ccc(C(c2ccc(Cl)cc2)c2ccc(N(CCO)CCO)cc2Cl)c(Cl)c1	Pf growth 48h inconclusive, NS1 function inh 14.1µM | Flu NS1 inh inactive
OC(c1ccccc1)(c1ccccc1)C1CCN(C(=S)NCCc2ccccc2)CC1	Pf growth 48h inconclusive, Pf growth 96h inconclusive
CCC(=O)N1CCN(c2ccc(NC(=S)NC(=O)c3cc4ccccc4o3)cc2)CC1	none
Cc1ccc(-n2c(Cc3cccn3C)nnc2SCC(=O)N2CCc3ccccc32)cc1	Pf growth 48h inconclusive, NS1 function inh 7.94µM (no result: Pf growth 96h) | Flu NS1 inh inactive
CCOC(=O)c1cc(-c2ccccc2)sc1NC(=O)CN1C(=O)NC(CC)(c2ccc(F)cc2)C1=O (stereo not drawn)	Pf growth 48h inconclusive, NS1 function inh 11.2µM (no result: Pf growth 96h) | Flu NS1 inh inactive
O=C(Nc1ccc(S(=O)(=O)Nc2nccs2)cc1)c1cc(-c2ccccc2)nc2ccccc12	NS1 function inh 11.2µM, Pf growth 96h inconclusive | Flu NS1 inh inactive
Cc1ccc(S(=O)(=O)Nc2cc(C)cn(Cc3ccccc3)c2=O)cc1	Pf growth 48h inconclusive
CCC/C(=N/NC(=O)c1ccc2c(c1)OCO2)c1cccs1	NS1 function inh inconclusive, Shiga inhibitor 88.7, Pf growth 96h inconclusive, CHX counter 96.4 | Flu NS1 inh inactive
COc1ccc(-c2cn[nH]c2-c2ccc(OCc3ccc([N+](=O)[O-])cc3)cc2O)cc1OC	Pf growth 48h 10.4µM, NS1 function inh inconclusive, Pf growth 96h 9.28µM | Flu NS1 inh inactive
CN(CC(=O)NC1CCCCC1)S(=O)(=O)c1ccc(Cl)cc1	NS1 function inh inconclusive (no result: Pf growth 96h) | Flu NS1 inh inactive
CC(=O)c1ccc(N(C(=O)c2csnn2)C(C(=O)NC(C)(C)C)c2cccs2)cc1 (stereo not drawn)	none
CC1=C(C#N)c2nc(N)c(C#N)c(C)c2/C1=C\c1ccc(C)cc1	Pf growth 48h inconclusive, NS1 function inh 12.6µM, Pf growth 96h inconclusive | Flu NS1 inh inconclusive
Cc1cc(C)cc(NC(=S)NCc2cccn2C)c1	Pf growth 48h inconclusive, NS1 function inh 10µM, Pf growth 96h inconclusive | Flu NS1 inh inactive
Cc1ccc2c(C)nc(/N=C(\N)NC(=O)N3c4ccccc4Sc4ccccc43)nc2c1	Pf growth 48h 13.1µM, NS1 function inh inconclusive | Flu NS1 inh inactive
CC(=O)Nc1ccc(S(=O)(=O)N2CCC(C(=O)NCc3cccnc3)CC2)cc1	Pf growth 96h inconclusive
O=C(C1CCCC1)N1CCC(CC2CC(c3cccc(Br)c3)=NO2)(C(=O)NCC2CCCCC2)CC1 (stereo not drawn)	Pf growth 48h inconclusive, NS1 function inh 22.4µM, Pf growth 96h inconclusive | Flu NS1 inh inactive
O=C1C=C(Nc2ccccc2C(=O)O)c2ccccc2C1=O	none
COc1ccc(CSc2nc(O)cc(=O)n2CC(C)C)cc1F	NS1 function inh 3.55µM | Flu NS1 inh inconclusive
N#Cc1nc(COc2ccc(Cl)cc2Cl)oc1N1CCN(c2ccccc2)CC1	NS1 function inh 11.2µM, Pf growth 96h inconclusive | Flu NS1 inh inactive
COc1cccc2c1OCC/C2=N\NC(=O)COc1ccc(C)cc1	NS1 function inh inconclusive, Shiga inhibitor 23.5, Pf growth 96h inconclusive | Flu NS1 inh inactive
Cc1nc2sccn2c1-c1csc(NCc2ccccc2)n1	Pf growth 48h 13.1µM, NS1 function inh inconclusive | Flu NS1 inh inactive
Cc1nnc(SCC(=O)Nc2nc3c(s2)CC(C)CC3)s1 (stereo not drawn)	NS1 function inh inconclusive, Shiga inhibitor 59.7, CHX counter 37.3 | Flu NS1 inh inactive
Cn1c(=O)n(-c2ccc(Cl)cc2)c(=O)c2c3c(sc21)COC(C)(C)C3	Pf growth 48h inconclusive, Pf growth 96h inconclusive
CN(CCc1ccccn1)C(=S)Nc1ccc(Cl)c(Cl)c1	none
O=C(NCc1ccc(F)cc1)c1nc(-c2cccs2)no1	none (no result: NS1 function inh)
Cc1cc(NC(=O)c2cccc(S(=O)(=O)N(C)C)c2)n(-c2ccccn2)n1	NS1 function inh 12.6µM, Pf growth 96h 4.65µM (no result: Pf growth 48h) | Flu NS1 inh inactive
Cc1ccc(CCN2CC(C(=O)NC3CCCC3)CC2=O)cc1 (stereo not drawn)	NS1 function inh inconclusive | Flu NS1 inh inactive
Cc1ccc(N2CCN(/N=C/c3ccccc3)CC2)cc1	none
